Laboratory results from paper PMC5540273 (PLoS ONE, 2017).
pKd: −log10 of the molar value.

How the values were obtained:
LKB1 = tested on: T1, LKB1
T1 construct: gene STK11

LOK = tested on: T2, LOK
T2 construct: gene STK10

MEK1 = tested on: T3, MEK1
T3 construct: gene MAP2K1

MEK2 = tested on: T4, MEK2
T4 construct: gene MAP2K2

MINK = tested on: T5, MINK
T5 construct: gene MINK1
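Also: kd values determined as follow-up on hits from a single-replicate KINOMEscan panel screen.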

CCn1c(-c2nonc2N)nc2ccccc21 [SB-693162/GW549034]
pKd (LATS2): 5.74 | pKd (LRRK2): < 5.00

Nc1ncnc2c1ncn2-c1cccc2ccccc12 [SKF-97184]
pKd (LKB1): < 5.00

COc1cc2ncn(-c3cc(OCc4ccncc4Br)c(C(N)=O)s3)c2cc1OC [GW854278]
pKd (LOK): 6.30

Cc1nnc(-c2ccc(C)c(-c3ccc(C(=O)O)cc3)c2)o1 [GW608005]
pKd (LOK): < 5.00

Cc1ccccc1COc1cc(-n2cnc3cc(Cl)ccc32)sc1C(N)=O [GW813349]
pKd (LRRK2): < 5.00

Nc1n[nH]c2nnc(-c3ccccc3)c(-c3ccccc3)c12 [GW554060]
pKd (LYN): < 5.00

CCS(=O)(=O)c1ccc(OC)c(Nc2ncc(-c3ccc(F)cc3)o2)c1.Cl [GW591947]
pKd (MAK): < 5.00

Cc1nnc(-c2ccc3ncn(-c4ccc(S(C)=O)cc4)c3c2)o1 (stereo not shown)
pKd (MAP4K2): < 5.00

CN1C(=O)C(Nc2cc(Cl)c(O)c(Cl)c2)=C(c2ccc(Cl)cc2)C1=O [SB-404321]
pKd (MAPKAPK2): < 5.00

Cc1cccc(-c2nc(Nc3ccc4c(cnn4C)c3)c3ccccc3n2)n1 [GW876731]
pKd (MAST1): < 5.00 | pKd (MKNK1): < 5.00

CN1C(=O)C(Nc2ccccc2)=C(c2ccccc2)C1=O [SB-300079]
pKd (MAST1): < 5.00

COc1cc2nccc(Nc3cccc(Oc4ccccc4)c3)c2cc1OC.Cl [GW284543]
pKd (MEK1): 7.00 | pKd (MEK2): 6.57

Cn1c(=O)c(F)c(Nc2ccc(I)cc2F)c2c(=O)n(OC[C@H](O)CO)cnc21
pKd (MEK1): 7.47 | pKd (MEK2): 6.70

O=C(Nc1ccc2c(c1)OCO2)NC1CCN(c2ccnc(NCc3ccc(F)cc3)n2)CC1 [GSK1379859]
pKd (MELK): < 5.00

Nc1nc(-c2ccccc2F)c(-c2ccnc3ccccc23)s1 [GW560459]
pKd (MINK): 5.77

COc1ccc(CNC(=O)NC2CCN(c3ccnc(Nc4ccc(F)cc4)n3)C2)cc1 (stereo not shown) [GSK1379706]
pKd (MINK): < 5.00

Nc1n[nH]c2ncc(-c3ccccc3)cc12 [SB-517081]
pKd (MKNK2): 6.59

O=C(Nc1n[nH]c2nc(-c3ccccc3)c(Br)cc12)C1CC1 [SB-708998]
pKd (MST1R): < 5.00

COc1ccc(-c2cc3c(C)nc(N)nc3n([C@H]3CC[C@H](OCCO)CC3)c2=O)cn1
pKd (MTOR): 8.48

COc1ccc(-c2cc3c(C)nc(N)nc3n([C@H]3CC[C@H](O)CC3)c2=O)cn1
pKd (MTOR): 8.32

COc1cc2ncn(-c3cc(OCc4ccncc4)c(C(N)=O)s3)c2cc1OC [GSK336313]
pKd (MUSK): < 5.00
